Laboratory results reported in publication PMC5540273 (PLoS ONE, 2017).

Experiments:
Conditions in all cases: concentration: 1 μM, replicates: in singlicate; n = 1
AAK1 = tested on: AAK1
ABL1-nonphosphorylated = tested on: ABL1-nonphosphorylated
ABL1-phosphorylated = tested on: ABL1-phosphorylated
ABL2 = tested on: ABL2
ACVR1B = tested on: ACVR1B
ACVR1 = tested on: ACVR1
ACVR2A = tested on: ACVR2A
ACVR2B = tested on: ACVR2B
ACVRL1 = tested on: ACVRL1
ADCK3 = tested on: T1, ADCK3
T1 construct: gene CABC1
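Also: KINOMEscan kinase panel screen.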

| SMILES | %Inh (AAK1) | %Inh (ABL1-nonphosphorylated) | %Inh (ABL1-phosphorylated) | %Inh (ABL2) | %Inh (ACVR1B) | %Inh (ACVR1) | %Inh (ACVR2A) | %Inh (ACVR2B) | %Inh (ACVRL1) | %Inh (ADCK3) |
| --- | --- | --- | --- | --- | --- | --- | --- | --- | --- | --- |
| CSc1ccc(NC2=C(c3ccc(Cl)cc3)C(=O)NC2=O)cc1 [SB-317658] | 0% | 0% | 0% | 0% | 13% | 0% | 15% | 0% | 23% | 1% |
| CCOc1nccc(-c2c(-c3ccc(F)cc3)ncn2C2CCNCC2)n1 [SB-249175] | 11% | 35% | 2% | 0% | 100% | 11% | 9% | 0% | 1% | 13% |
| Fc1cc(Cl)ccc1Nc1ccnc2cc(-c3ccc(CN4CCOCC4)o3)ccc12 [GW560109] | 0% | 99.5% | 99.8% | 96.4% | 0% | 86% | 22% | 88% | 65% | 0% |
| Cc1nn2c(=O)cc(N3CCO[C@H](C)C3)nc2n1Cc1cccc(Cl)c1Cl [GSK2373693] | 1% | 0% | 0% | 14% | 22% | 0% | 14% | 0% | 0% | 15% |
| Cc1cccc(Nc2nc(N[C@H]3CCCC[C@H]3N)ncc2C(N)=O)c1.Cl [GSK986310] | 55% | 0% | 8% | 24% | 0% | 5% | 0% | 11% | 0% | 17% |
| Cn1cc(-c2ccc3c(c2)CCN3C(=O)Cc2cc(F)cc(C(F)(F)F)c2)c2c(N)ncnc21 [GSK2635225] | 10% | 78% | 15% | 40% | 0% | 0% | 0% | 12% | 0% | 17% |
| COc1cccc2c(-c3ccncc3)c(-c3ccc(F)cc3)nn12 [GW468513] | 10% | 0% | 0% | 5% | 76% | 31% | 0% | 3% | 3% | 43% |
| Cl.Cl.NCC(NC(=O)c1cc(-c2cccnc2)c(-c2ccnc3[nH]ccc23)s1)c1ccccc1 (centres unmarked) [GSK1323434] | 59% | 54% | 37% | 30% | 0% | 19% | 0% | 0% | 0% | 97.5% |
| COc1cccc(-c2nc(-c3ccccc3)[nH]c2-c2ccncc2)c1 [SB-610250] | 2% | 0% | 8% | 27% | 0% | 24% | 0% | 0% | 2% | 8% |
| COc1ccc(NC(=O)c2ccoc2)cc1-c1ccc(C(=O)NCC2CC2)cc1 [GW810437] | 0% | 24% | 1% | 5% | 4% | 0% | 0% | 17% | 10% | 0% |
| COc1cc(Nc2ccnc3cc(-c4ccncc4)ccc23)cc(OC)c1OC.Cl [GW494610] | 0% | 97.9% | 99.4% | 93% | 86% | 99.5% | 0% | 54% | 88% | 98.6% |
| O=C1NC(=O)C(c2ccccc2Cl)=C1Nc1cccc(Cl)c1 [SB-342409] | 7% | 0% | 9% | 16% | 0% | 12% | 0% | 0% | 70% | 20% |
| CC(C)NCC(Cc1ccccc1)NC(=O)c1cc(Br)c(-c2ccnc3[nH]ccc23)s1.Cl.Cl (centres unmarked) [GSK1383281] | 25% | 0% | 14% | 5% | 0% | 0% | 0% | 0% | 0% | 14% |
| CN(c1ccc(NC(=O)Nc2cccc(Cl)c2)cc1)c1ccnc(N)n1.Cl [GW830707] | 0% | 0% | 0% | 3% | 4% | 0% | 0% | 0% | 9% | 0% |
| O=C(Nc1n[nH]c2nc(-c3cccc(O)c3)ccc12)C1CC1 [SB-711805] | 33% | 94.2% | 88% | 27% | 13% | 32% | 43% | 74% | 0% | 0% |
| Cc1ccc(-c2ccc3occ(-c4ccc(S(C)=O)cc4)c3c2)nn1 (centres unmarked) | 15% | 35% | 29% | 0% | 7% | 0% | 0% | 0% | 20% | 0% |

| SMILES | %Inh (AAK1) | %Inh (ABL1-nonphosphorylated) | %Inh (ABL1-phosphorylated) | %Inh (ABL2) | %Inh (ACVR1B) | %Inh (ACVR1) | %Inh (ACVR2A) | %Inh (ACVR2B) | %Inh (ACVRL1) | %Inh (ADCK3) |
| --- | --- | --- | --- | --- | --- | --- | --- | --- | --- | --- |
| Cl.N#CCc1ccc(Nc2nccc(Nc3ccc(Oc4ccccc4)cc3)n2)cc1 [GW639905] | 7% | 0% | 9% | 13% | 0% | 26% | 100% | 0% | 0% | 6% |
| Cc1ccc(O)cc1Nc1ccnc2cc(-c3ccc(CN4CCCCC4)o3)ccc12 [GW557777] | 10% | 100% | 99.9% | 100% | 79% | 99.4% | 18% | 94.7% | 90.3% | 4% |
| O=C(O)C(F)(F)F.O=c1[nH]ccc2nc(N[C@@H]3CCNC3)nc(Nc3ccc4c(c3)S(=O)(=O)CC4)c12 [GSK2181306] | 87% | 53% | 66% | 26% | 0% | 15% | 0% | 3% | 0% | 14% |
| CN(c1ccc(F)c(NC(=O)c2cccc(OC(C)(C)C#N)c2Cl)c1)c1ccc2nc(NC(=O)C3CC3)sc2n1 | 2% | 99% | 92.6% | 89% | 0% | 0% | 0% | 0% | 0% | 0% |
| O=C(Nc1n[nH]c2nc(-c3ccccc3)ccc12)C1CC1 [SB-708999] | 100% | 62% | 41% | 16% | 22% | 6% | 9% | 37% | 0% | 2% |
| Nc1ncc(-c2cn[nH]c2)c2scc(-c3ccc4c(c3)CCN4C(=O)Cc3ccccc3)c12 [GSK2593067] | 52% | 99.2% | 81% | 89% | 0% | 0% | 0% | 16% | 0% | 0% |
| Cc1ccccc1CC(=O)N1CCc2cc(-c3cn(C)c4ncnc(N)c34)ccc21 [GSK2603346] | 3% | 50% | 25% | 29% | 0% | 0% | 0% | 65% | 11% | 3% |
| Cc1ccc(C)c(NC(=O)Nc2ccc(C)c(-c3ccc(C(=O)Nc4ccncc4)cc3)c2)c1 [GSK1398473] | 11% | 0% | 0% | 14% | 0% | 18% | 0% | 3% | 0% | 14% |
| CC(=O)Nc1cn2nc(Oc3cccc(NC(=O)c4cccc(C(F)(F)F)c4)c3)ccc2n1 | 0% | 100% | 99.9% | 99.3% | 0% | 0% | 0% | 31% | 0% | 0% |
| Cl.O=C(Nc1ccc(Oc2ccc3[nH]c(NC(=O)c4ccco4)nc3c2)cc1)Nc1cc(C(F)(F)F)ccc1F [GW683134] | 5% | 96.1% | 76% | 97.9% | 0% | 0% | 4% | 0% | 0% | 0% |
| Cc1ccc(Nc2ccnc(Nc3ccc(C)c(F)c3)n2)cc1O.Cl [GW582868] | 0% | 3% | 47% | 70% | 0% | 88% | 53% | 92.9% | 62% | 14% |
| CNc1nccc(-c2ccc3c(N)n[nH]c3c2)n1 [GSK2206003] | 74% | 7% | 3% | 20% | 10% | 7% | 8% | 67% | 0% | 1% |
| Cn1cc(-c2ccc3c(c2)CCN3C(=O)Cc2cc(F)cc(F)c2F)c2c(N)ncnc21 [GSK2634140] | 0% | 82% | 29% | 57% | 15% | 0% | 0% | 0% | 0% | 6% |
| CC(C)c1nc(-c2ccc(F)c(NS(=O)(=O)c3c(F)cccc3F)c2)c(-c2ccnc(Nc3ccc(N4CCOCC4)nc3)n2)s1 [GSK1804250] | 7% | 99.8% | 98.8% | 99.3% | 91.9% | 87% | 0% | 75% | 52% | 99.4% |
| COc1cc(Nc2nccc(N3CCC(NC(=O)Nc4ccc5c(c4)OCO5)C3)n2)cc(OC)c1OC (centres unmarked) [GSK1379766] | 66% | 0% | 0% | 0% | 0% | 11% | 0% | 0% | 0% | 0% |
| c1ccc(Oc2ccc(Nc3ccnc4cc(-c5ccc(CN6CCCCC6)o5)ccc34)cc2)nc1 [GW567143] | 0% | 85% | 24% | 24% | 0% | 0% | 32% | 0% | 0% | 0% |
